Measured values reported in PubChem BioAssay AID720580 (National Center for Advancing Translational Sciences (NCATS), 2013).
The whole screen tested about 330,000 compounds, of which about 1,500 (0.45%) were called active. Inconclusive results (about 6%) are left out. Many of the other results were omitted from the sample, so actives are more common in it than they were. Values without a mark were called inactive. The call rests on the fitted dose curve; tested in A549 cells.

Test: qHTS for Stage-Specific Inhibitors of Vaccinia Orthopoxvirus: Venus Reporter Primary qHTS; further: nearly all actives have a fitted effect of over 30% in size
Settings: Vaccinia virus Venus reporter expression, fluorescence; series mostly up to 36.5 µM; activity change, negative = inhibition: at the top concentration
On the % scale 0 is the no-effect control and ±100 the full control effect; potency means the concentration at half of the fitted maximal effect.

Structure (SMILES)	activity change, negative = inhibition	Potency
Cc1cc(C)n2c(NCc3ccccc3)c(CC(C)C)nc2n1	18.6%	
CCOc1cc(N2CCOCC2)c(OCC)cc1NC(=O)c1cc(C)nc2ccccc12	-7.77%	
COc1cc(C#Cc2ccc3cc(CCCO)oc(=O)c3c2)cc(OC)c1	-27.7%	
Brc1ccc2ncnc(NCc3cccnc3)c2c1	-18.1%	
CCCCC(CCCC)c1ccc(C=Nc2ccc(/C=C/c3ccnc4ccccc34)cc2)cc1	-2.48%	
CN(C)c1cccc(NC(=O)c2ccc(-c3ccc(F)c(F)c3)c3ccoc23)c1	-9.75%	
CCOC(=O)N1C(=O)C[C@](Sc2ccc(C)cc2)(C(=O)OC)[C@H]1c1ccccc1	8.58%	
COc1ccc(/C=C/c2ccnc3ccccc23)cc1OC	-15.9%	
CCc1oc(-c2ccc(OC)cc2)c(C(=O)OCCCCCO)c1C(C)OCCO (stereo not given)	3.76%	
Nc1nc2c(Br)ccc(Br)c2cc1C(=O)NCCc1ccccc1	-9.13%	
CC[C@H]1CN2CCc3cc(OC)c(OC)cc3[C@@H]2C[C@@H]1C[C@H]1NCCc2cc(OC)c(OC)cc21		0.562 µM (active)
COc1cccc(C(O)c2nc(-c3ccc(C)c(C)c3)cs2)c1 (stereo not given)	-9.02%	
COc1ccc(C(=O)NCc2nnc(SCC(=O)NC3=NCCS3)n2C)cc1	1.83%	
C#CCOCCOCCOCCNc1nc(N2CCN(C(=O)Cn3cc(CCO)nn3)CC2)nc(N2CCN(C(=O)[C@H](CCCCN)n3cc(CCCC)nn3)CC2)n1	7.77%	
O=C(Nc1ccccc1)c1ccc2c(c1)OCCCO2	-17.9%	
CCOC(=O)[C@]12CCC=C1N(Cc1cccc3ccccc13)C(=O)[C@H](CC(=O)NCc1cccc(C(F)(F)F)c1)C2	-28.4%	
CN(C)CCNC(=O)c1ccc(Cl)c2cc3ccccc3nc12		4.47 µM (active)
COc1ccc(NC(=O)CN2C(=O)NC(C)(c3ccccc3)C2=O)cn1 (stereo not given)	-4.42%	
CCOC(=O)N1CCN(C(=O)C[C@@H]2C[C@@]3(C(=O)OC)CCCCC=C3N(CCC3=CCCCC3)C2=O)CC1	-3.65%	
CCOc1ccc2nc(N3CCCN(CCCn4cccn4)CC3)nc(C)c2c1	-19.6%	
CCC(C)N(c1ccc(/C=C/c2ccnc3ccccc23)cc1)C(C)CC (stereo not given)	25.9%	
COC(=O)c1ccc2nc(-c3ccccc3)c(Cc3ccc(OC)cc3C)n2c1	1.02%	
CCCNC(=O)C1(C)CCN1C(=O)Cc1ccc(-c2ccccc2)cc1 (stereo not given)	-8.6%	
CC(=O)c1ccc(Nc2nc(C(N)c3ccccc3)cs2)cc1 (stereo not given)	-10.3%	
OC(Cc1ccc2ccccc2n1)c1ccc(Cl)c(Cl)c1 (stereo not given)	-26.4%	

Structure (SMILES)	activity change, negative = inhibition	Potency
CSc1nc(Nc2ccc(F)cc2)cc(-c2ccccc2)n1	-18.6%	
C#CCOCCOCCOCCNc1nc(N2CCN(C(=O)[C@H](CCC(=O)O)n3cc(CN)nn3)CC2)nc(N2CCN(C(=O)[C@H](CCC(=O)O)n3cc(CN)nn3)CC2)n1	-8.97%	
CC(C)(C)c1ccc(C(=O)C[n+]2cccc3cc(Cl)ccc32)cc1	313%	
Brc1ccc2nc(-c3ccccc3)c(Cc3ccccc3)n2c1	-0.0366%	
COc1cccc(NC(=O)C2(C)CCN2Cc2ccccc2Cl)c1 (stereo not given)	-19.1%	
Cc1ccc(S(=O)(=O)N2[C@@H](Cc3ccccc3)CO[C@H]2CC(=O)OCc2ccccc2)cc1	-15.6%	
CN1CC[C@H](c2c(O)cc(O)c3c(=O)cc(-c4ccccc4Cl)oc23)[C@H](O)C1		0.0794 µM (active)
CC(C)C[C@@H]1Cc2[nH][nH]c(=O)c2[C@H](CCc2ccccc2)O1	-11.9%	
Cc1ccc(C)c(S(=O)(=O)n2nc(C)c(S(=O)(=O)N3CCC(C)CC3)c2C)c1	3.55%	
O=C(N/N=C/c1cccc(OCc2ccccc2)c1)c1ccc(Br)o1	-10.1%	
COc1ccc(CS(=O)/C(Cl)=C(/Cl)C(=O)Nc2ccc(OC)nc2)cc1 (stereo not given)		5.62 µM (active)
Cc1ccccc1-c1ccc(Nc2ccc(C(=O)N3CCOCC3)cc2)nn1	-11.8%	
Cc1ccc(NC(=O)NC(=O)c2ccccc2)cc1F	-7.1%	
CC(=O)OC1C2(CC3N4C(=O)C5(CO)SSC4(CC31O)C(=O)N5C)OC(C)C(C)(C)C2=O (stereo not given)		3.16 µM (active)
O=[N+]([O-])c1ccc(/C=C/c2ccc3cccnc3c2)cc1	-27.2%	
CC(C)(C)c1ccc(C(=O)C[N+]2(C)CCCc3ccccc32)cc1 (stereo not given)	-21.8%	
O=C(Nc1ccccc1Cl)/C(Cl)=C(\Cl)S(=O)c1ccccc1 (stereo not given)		10 µM (active)
Cc1cccc(C)c1NC(=O)C(c1cccc2ccccc12)n1c(=O)c(-c2ccco2)nc2ccccc21 (stereo not given)	-16.4%	
CCCCCNC(=O)Cc1ccc(OC)cc1	-18.1%	
Cc1ccc(S(=O)(=O)N2CCN(c3ncnc4ccccc34)CC2)cc1	-26.6%	
CCC(C(=O)NC(C)(C)C)n1c(-c2ccccc2)nc2ccccc21 (stereo not given)	-3.62%	
C#CCOCCOCCOCCNc1nc(N2CCN(C(=O)CCCCCCCCCCNC(=O)Cn3cc(CCCCCN)nn3)CC2)nc(N2CCN(C(=O)CCCCCCCCCCNC(=O)[C@H](CO)n3cc(CCCSC)nn3)CC2)n1		10 µM (active)
COc1cc(C=C(OC(C)=O)c2ccc3c(c2)OCO3)cc(OC)c1OC	-4.33%	
COc1cc(NC(=O)c2[nH]cnc2C(N)=O)cc(C(=O)Nc2cccc(C(F)(F)F)c2)c1		10 µM (active)
Cc1cc2nc(-c3ccc(Cl)cc3)c(Cc3cccc(F)c3)n2c(C)c1Br	6.13%	
